Out of some 220,000 compounds screened, about 2,000 (0.91%) were called active. Roughly 2% stayed inconclusive and do not appear here. A selection follows. Measured potencies and affinities stand elsewhere. Values without a mark were called inactive. Rule as the data show it: inconclusive = inhibition above about 80% without an active follow-up result; inactive = below that; test concentration not stated here.
Assay: M. tuberculosis H37Rv growth inhibitors, H37Rv strain (AID 1626);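 also: bacteria incubated seven days before Alamar blue readout; 0% = bacteria only wells and 100% = bacteria with antibiotic wells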
Settings: hits give high values, concentration not given here
For `CCc1nnc(NC(=O)c2cc3c(s2)CCCCC3)s1`, the inhibition was -9.6%. Compound `Cc1csc(NC(=O)c2cc3c(s2)CCCCC3)n1` has an inhibition of 16.1%. With `Cc1cc(Cl)ccc1NC(=O)C1CCCN1C(=O)c1cccs1` (centres undefined) the inhibition was 0.31%. In the case of `CCN(CC)CCn1c(SCC(=O)NCc2ccccc2)nc2c(sc3ccccc32)c1=O`, the inhibition is reported as 3.01%. `COc1ccc(Nc2c3c(nc4ccccc24)CCCC3)cc1OC` gave an inhibition of 8.23%. With `O=C(CSc1nnc(NC(=O)c2ccccc2C(=O)O)s1)Nc1ccccc1Cl` the inhibition was -9.06%. For `CCOc1cc(/C=C/c2cc(C(F)(F)F)[nH]c(=O)n2)ccc1O`, the inhibition was 2.01%. `COc1cc(C(=O)N/N=c2/sc3ccccc3n2C)cc(OC)c1OC` showed an inhibition of -5.9%. With `COc1ccccc1NC(=O)c1cc2ccccc2nc1C` the inhibition was 2.95%. Work on `O=C(COc1ccc2c(-c3ccccc3)cc(=O)oc2c1)NCc1cccs1` yielded an inhibition of 1.19%. `CCCc1cc(=O)oc2cc(OCC(=O)NCc3cccs3)ccc12` showed an inhibition of 7.98%. Work on `COc1ccc(Cn2ccnc2CO)cc1[N+](=O)[O-]` yielded an inhibition of -1.53%. `COc1ccc(-c2cc(C(=O)Nc3ccc(O)cc3)c3ccccc3n2)cc1OC` showed an inhibition of 14.5%. `COc1cccc(-c2cc(C(=O)Nn3cnnc3)c3ccccc3n2)c1` showed an inhibition of 2.95%. `O=C(Nc1nc2ccccc2s1)c1cc(-c2ccco2)nc2ccccc12` gave an inhibition of 13.9%. With `O=C(O)c1cc(-c2ccccc2)nc2ccccc12` the inhibition was -5.49%. With `O=C(NC(=S)Nc1ccccc1)c1cc(-c2ccccc2)nc2ccccc12` the inhibition was -4.77%. Work on `COc1ccc(-c2cc(C(=O)Nc3nc4c(C)cccc4s3)c3ccccc3n2)cc1OC` yielded an inhibition of 12.1%. Compound `O=C(C[n+]1ccccc1)Nc1c(Cl)cc(Cl)cc1Cl` has an inhibition of -1.93%. `Cn1cnnc1SCC(=O)Nc1nc(-c2ccccc2)cs1` gave an inhibition of -4.7%. `COc1ccc(NC(=O)CSc2nc3c([nH]c4ccccc43)c(=O)n2C)cc1` showed an inhibition of 7.61%. Work on `Cc1ccc(OCC(=O)c2cc(C)n(CC(F)(F)F)c2C)c([N+](=O)[O-])n1` yielded an inhibition of -2.91%. `N/C(CS(=O)(=O)c1ccccn1)=N\OC(=O)c1ccc(Cl)cc1` gave an inhibition of -1.94%. Compound `Cn1ncc(N)c1C(=O)Nc1cccc(C(F)(F)F)c1` has an inhibition of 4.36%. For `O=C(c1cccc(Cl)c1)N1CCC(=O)N(C(COCc2ccccc2)Cc2ccccc2)CC1` (centres undefined), the inhibition was -0.16%. `CCOC(=O)c1sc2nc3c(SCC(=O)O)cc(C(=O)c4cc(F)ccc4O)cn3c(=O)c2c1C` gave an inhibition of -5.14%. In the case of `COc1ccc(Oc2nc(-c3ccncc3)nc3ccccc23)cc1`, the inhibition is reported as 3.37%. For `Cc1ccc(Oc2nc(C(F)(F)F)nc3ccccc23)cc1`, the inhibition was 9.79%. Compound `CC(=O)Nc1ccc(Oc2nc(-c3ccccn3)nc3ccccc23)cc1` has an inhibition of -12.6%. `C/C(=N\Nc1nc(-c2ccccn2)nc2ccccc12)c1ccc(F)cc1` showed an inhibition of 67.4%. In the case of `CC(=O)Nc1cccc(Oc2nc(-c3ccccn3)nc3ccccc23)c1`, the inhibition is reported as 3.26%. For `FC(F)(F)c1cc(Oc2ccc(Cl)cc2)nc(-c2ccccn2)n1`, the inhibition was 11.7%. In the case of `Cc1cc(Oc2ccc(Cl)cc2)nc(-c2ccccc2O)n1`, the inhibition is reported as 20.4%. With `CSc1nc(Oc2ccc(F)cc2)c2ccccc2n1` the inhibition was 8.64%. Work on `COc1cc(C(=O)c2nccc3cc(OC)c(OC)cc23)c([N+](=O)[O-])cc1OC` yielded an inhibition of 1.27%. `COc1ccc(Nc2nnc(SCC(=O)/C=C3/N(C)c4ccccc4C3(C)C)s2)cc1` gave an inhibition of 10.8%. `CCSc1nnc(-c2ccc(C)cc2)c2ccccc12` gave an inhibition of 18.7%. `Cc1onc(-c2ccccc2)c1C(=O)N/N=C/c1cc(Br)c(Br)o1` gave an inhibition of -1.13%. With `COc1ccc2nc(SCC(=O)NCCc3ccccc3)[nH]c2c1` the inhibition was 0.98%. `O=c1[nH]c(SCc2nc3ccccc3n2Cc2ccccc2)nc2ccccc12` showed an inhibition of 5.31%. Work on `Fc1ccc(CSc2nncn2NCc2ccccc2)cc1` yielded an inhibition of -8.84%. In the case of `O=C(Nc1cccc(NC(=O)c2cccs2)c1)c1ccc2c(c1)OCCO2`, the inhibition is reported as 4%. `O=C(NNC1=NCCC1)c1cccc(S(=O)(=O)N2CCCC2)c1` showed an inhibition of -1.54%. Compound `Cc1cccc(N=Cc2c(O)cc(C)oc2=O)c1` has an inhibition of 2.51%. Compound `Cc1cc(C)cc(Oc2ccc(N)cc2)c1` has an inhibition of -4.94%. Work on `Brc1ccc2ncc(Br)cc2c1` yielded an inhibition of 9.05%. Work on `Nc1ccc(Oc2cccc(Oc3ccc(N)cc3)c2)cc1` yielded an inhibition of 0.76%. Work on `Nc1ccc(Br)cc1C(=O)O` yielded an inhibition of -3.82%. Work on `CCOC(=O)N1CCN(S(=O)(=O)c2ccc3c(c2)CCN3C(=O)CC)CC1` yielded an inhibition of -14.9%.

— PubChem BioAssay AID1626 (SRMLSC, 2009)
